Assay results taken from PubChem BioAssay.
Inconclusive results are not listed. Activity calls are given as the source filed them.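 How the source made its calls, unless noted: active means inhibition above the screen-wide mean plus 3 SD, about 51%; inactive means the rest.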

Experiments:
[1] = rapamycin-like changes in RPL19A-GFP expression – cell-based, S. cerevisiae, multiplex flow cytometry, primary screen (AID 1862; in the data active means percent of DMSO control GFP below about 86%;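 further: lower values mimic rapamycin by blocking the RPL19A rise seen in DMSO cells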); conditions: S. cerevisiae RPL19A-GFP strain, flow cytometry fluorescence, 3 h; at 10 µM; stronger effect = lower value
[2] = TOR pathway GLN3 branch reporter MEP2-GFP changes – S. cerevisiae, multiplex flow cytometry, primary screen (AID 1867;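 active means GFP response, as percent of the DMSO control, above the screen-wide mean plus 3 SD, about 139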;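 further: median GFP channel fluorescence of barcode-gated MEP2-GFP cells measured by flow cytometry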); conditions: S. cerevisiae MEP2-GFP strain, 3 h, at 10 µM, stronger effect = higher value, 100% means same as DMSO wells
[3] = TOR pathway RTG branch CIT2 reporter changes – S. cerevisiae, GFP fusion, multiplex flow cytometry, primary screen (AID 1870;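 active means percent response above a set limit, the screen-wide mean plus 3 SD, cut at about 130% in these data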;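 further: barcoded CIT2-GFP strain pooled with four other GFP strains with rapamycin as positive control; median GFP fluorescence per well over plate mean of DMSO wells so 100% = DMSO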); conditions: S. cerevisiae CIT2-GFP expression, 3 h, at 10 µM, stronger effect = higher value
[4] = TOR pathway LAP4-GFP level changes – S. cerevisiae, multiplex flow cytometry, primary screen (AID 1873;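 active means GFP signal, as percent of the solvent control, above the screen mean plus 3 SD, about 149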); conditions: S. cerevisiae LAP4-GFP expression, 3 h, at 10 µM, stronger effect = higher value
[5] = yeast AGP1-GFP level changes, GLN3 branch – cell-based, multiplex flow cytometry, S. cerevisiae, primary screen (AID 1887;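 active means GFP signal above the screen-wide mean plus 3 SD, that is over about 124.5% of the solvent control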;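 further: AGP1-GFP fusion strain of S. cerevisiae within a five-strain barcoded multiplex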); conditions: 3 h, at 10 µM, stronger effect = higher value
[6] = reduced mouse 2C T cell binding to pMHC/ICAM-1 vesicles – MLPCN validation set, flow cytometry, LFA-1/ICAM-1 modulator project, pilot screen (AID 2523;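 active means response below a set limit, under 55% cells CD8-positive and vesicle-bound, and CD8 cells' 90th-percentile brightness under 279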;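 on vesicle binding response: mean PE anti-B7-1 fluorescence of CD8+ cells relative to row control; 100% = QL9-loaded vesicles with DMSO vehicle in the same plate row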); conditions: 2C mouse CD8+ T cells, at 7 µM, stronger effect = lower value; double positive events: measured here: CD8+/vesicle+ event percentage
[7] = target: Integrin beta-1 (Homo sapiens) + Integrin alpha-4 (Homo sapiens) (UniProt P13612+P05556); experiment: alpha4beta1 integrin LIBS antibody binding reduction – U937 cells, HUTS-21 mAb, flow cytometry, validation set, VLA-4 allosteric modulator project, pilot screen (AID 2674;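 active means inhibition above 50%, about 3 SD of the validation set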;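 further: antibody binding induced by the VLA-4 ligand LDV present at three times its Kd; 0% = LDV ligand with antibody and no compound and 100% = antibody without LDV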); conditions: HUTS-21 LIBS mAb binding, at 6.7 µM, stronger effect = higher value, binding induced by LDV ligand
[8] = calorie-restriction mimetic ROS inhibitors, yeast – validation compound set, pilot screen (AID 2706;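 active means superoxide response below 65% of plate, a cut near 3 SD across the whole screen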;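 further: yeast exposed to compound for one week at 30 degrees C before staining; 100% = mean of all compound wells on the same plate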); conditions: S. cerevisiae aging, superoxide DHE fluorescence; at 10 µM, stronger effect = lower value
[9] = target: Beta-adrenergic receptor kinase 1 (Homo sapiens) (UniProt P25098); experiment: GRK2 binders displacing RNA aptamer, biochemical, validation, human GRK2, bead flow cytometry (AID 488806;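 active means aptamer binding inhibition above 30%, about 3 SD of noise from non-fluorescent compounds; inactive means inhibition at or below 30%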); conditions: bead-bound GRK2, FAM-aptamer displacement, at 10 µM, stronger effect = higher value
[10] = target: AP-2 complex subunit beta (Homo sapiens) (UniProt P63010); experiment: beta-arrestin/AP2 interaction blockers – biochemical, validation set, GST-AP2 beads, flow cytometry, pilot screen (AID 504541;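 active means inhibition above 54%, about 3 SD of non-fluorescent compounds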;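 further: AP2 carries R879A mutation and is captured from E. coli lysate; bead-bound FITC arrestin peptide fluorescence measuring arrestin peptide binding to AP2; 0% = DMSO wells and 100% = excess unlabeled arrestin peptide control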); conditions: FITC arrestin peptide, at 10 µM, stronger effect = higher value, AP2 beta2 appendage fragment, R879A mutant
[11] = cytosolic pH regulators acting via V-ATPase – S. cerevisiae, pHLuorin, HTS validation (AID 504600; in the data active means response above about 15%;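 further: plate controls were DMSO for no effect and reference compound for full effect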); conditions: V-ATPase proton transport, at 10 µM, stronger effect = higher value
[12] = system: anti-desmoglein-3 scFv antibody binding to human DSG3; experiment: blockers of pathogenic pemphigus antibody–desmoglein-3 binding – biochemical, validation compound set, bead-based, flow cytometry, pilot screen (AID 588368;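 active means binding below the plate cutoff, the plate median minus 3 SD, with a reading above zero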;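 further: signal is the median channel fluorescence of bead-bound GFP antibody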); conditions: Protein G beads, DSG3-Fc, scFv-GFP binding, at 10 µM, stronger effect = lower value
[13] = Nile Red efflux blockade in pump-expressing yeast – validation compound set, multiplex, phenotypic, pilot screen (AID 588506;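 active means efflux inhibition above 0.42, the validation set average plus 4 SD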;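 further: Nile Red retained in cells so higher fluorescence means more efflux inhibition; 0 = negative control wells and 1 = enniatin B 25 µM full block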); conditions: S. cerevisiae pump-expressing triplex, Nile Red efflux flow cytometry; at 10 µM; stronger effect = higher value; the pumps come from Candida albicans
[14] = target: ATP-binding cassette sub-family B member 6 (Homo sapiens) (UniProt Q9NP58); experiment: blockers of ABCB6-driven porphyrin uptake – K562-ABCB6 cells, flow cytometry, validation set, pilot screen (AID 588550); conditions: K562-ABCB6 porphyrin accumulation, 1 h, at 10 µM, stronger effect = higher value;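 further: 0% = DMSO wells and 100% = benzethonium chloride 70 µM positive control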
[15] = AML differentiation inducers, ER-HoxA9 marrow cells – cell-based, GFP/MAC1 double positive, flow cytometry, validation set, primary screen (AID 588685;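 active means differentiation response of at least 50%, scaled between solvent and reference control, from cells with both markers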;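 further: compound exposure lasts four days before antibody staining and flow analysis; 0% = DMSO wells and 100% = 5 µM fulvestrant positive control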); conditions: stronger effect = higher value, normalized: vehicle 0, fulvestrant 100

Integrin beta-1 (Homo sapiens) + Integrin alpha-4 (Homo sapiens), sequence (P05556 whole entry, looked up): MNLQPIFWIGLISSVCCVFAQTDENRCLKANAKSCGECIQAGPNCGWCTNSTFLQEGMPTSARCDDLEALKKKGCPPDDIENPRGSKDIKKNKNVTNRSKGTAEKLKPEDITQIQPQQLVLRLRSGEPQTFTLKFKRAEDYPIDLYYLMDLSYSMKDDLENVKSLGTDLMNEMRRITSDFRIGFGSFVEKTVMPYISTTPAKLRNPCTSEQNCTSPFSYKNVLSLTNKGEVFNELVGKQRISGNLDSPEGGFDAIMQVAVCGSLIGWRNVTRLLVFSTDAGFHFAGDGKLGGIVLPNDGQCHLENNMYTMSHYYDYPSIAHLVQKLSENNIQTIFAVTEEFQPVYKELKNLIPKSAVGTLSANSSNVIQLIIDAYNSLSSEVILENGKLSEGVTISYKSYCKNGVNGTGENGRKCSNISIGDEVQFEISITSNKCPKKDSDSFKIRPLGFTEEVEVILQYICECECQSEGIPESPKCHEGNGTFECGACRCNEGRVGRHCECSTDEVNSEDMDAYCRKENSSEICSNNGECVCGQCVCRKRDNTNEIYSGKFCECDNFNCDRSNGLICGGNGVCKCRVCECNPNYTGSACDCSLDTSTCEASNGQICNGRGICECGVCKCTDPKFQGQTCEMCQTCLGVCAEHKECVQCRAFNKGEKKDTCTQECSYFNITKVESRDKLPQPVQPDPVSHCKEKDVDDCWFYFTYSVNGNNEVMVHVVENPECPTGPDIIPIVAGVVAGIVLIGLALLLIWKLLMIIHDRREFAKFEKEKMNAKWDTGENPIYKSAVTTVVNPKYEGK
Integrin beta-1 (Homo sapiens) + Integrin alpha-4 (Homo sapiens), sequence (P13612 whole entry, looked up): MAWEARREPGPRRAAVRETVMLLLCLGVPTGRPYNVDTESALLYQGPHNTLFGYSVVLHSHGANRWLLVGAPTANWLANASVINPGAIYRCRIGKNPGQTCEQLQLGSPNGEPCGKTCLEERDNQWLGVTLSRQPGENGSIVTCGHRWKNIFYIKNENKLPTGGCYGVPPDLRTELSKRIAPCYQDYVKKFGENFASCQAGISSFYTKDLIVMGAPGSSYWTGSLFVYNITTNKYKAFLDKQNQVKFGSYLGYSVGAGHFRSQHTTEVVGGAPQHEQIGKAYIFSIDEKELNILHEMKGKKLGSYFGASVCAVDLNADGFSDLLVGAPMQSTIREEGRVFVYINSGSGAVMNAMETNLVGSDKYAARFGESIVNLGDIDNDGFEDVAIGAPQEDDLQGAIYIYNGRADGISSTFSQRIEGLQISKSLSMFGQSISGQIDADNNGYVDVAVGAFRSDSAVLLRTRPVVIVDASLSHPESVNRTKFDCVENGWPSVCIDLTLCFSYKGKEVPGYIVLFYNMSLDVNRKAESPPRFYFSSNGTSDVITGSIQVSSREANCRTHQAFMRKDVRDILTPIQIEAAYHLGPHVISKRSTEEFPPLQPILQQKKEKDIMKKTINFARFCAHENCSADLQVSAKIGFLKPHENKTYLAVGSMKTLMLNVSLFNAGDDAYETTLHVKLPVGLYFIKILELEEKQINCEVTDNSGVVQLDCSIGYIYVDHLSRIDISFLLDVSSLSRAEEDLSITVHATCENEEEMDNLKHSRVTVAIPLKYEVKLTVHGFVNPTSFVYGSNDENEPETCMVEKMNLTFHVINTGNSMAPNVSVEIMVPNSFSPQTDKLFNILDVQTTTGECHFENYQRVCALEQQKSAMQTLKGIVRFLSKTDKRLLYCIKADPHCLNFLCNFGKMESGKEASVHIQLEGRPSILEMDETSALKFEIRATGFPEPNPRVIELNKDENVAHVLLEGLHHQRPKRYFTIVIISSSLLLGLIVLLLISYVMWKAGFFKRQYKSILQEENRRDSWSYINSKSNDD
AP-2 complex subunit beta (Homo sapiens), sequence (P63010 whole entry, looked up, the tested form may be a part, one chain of several): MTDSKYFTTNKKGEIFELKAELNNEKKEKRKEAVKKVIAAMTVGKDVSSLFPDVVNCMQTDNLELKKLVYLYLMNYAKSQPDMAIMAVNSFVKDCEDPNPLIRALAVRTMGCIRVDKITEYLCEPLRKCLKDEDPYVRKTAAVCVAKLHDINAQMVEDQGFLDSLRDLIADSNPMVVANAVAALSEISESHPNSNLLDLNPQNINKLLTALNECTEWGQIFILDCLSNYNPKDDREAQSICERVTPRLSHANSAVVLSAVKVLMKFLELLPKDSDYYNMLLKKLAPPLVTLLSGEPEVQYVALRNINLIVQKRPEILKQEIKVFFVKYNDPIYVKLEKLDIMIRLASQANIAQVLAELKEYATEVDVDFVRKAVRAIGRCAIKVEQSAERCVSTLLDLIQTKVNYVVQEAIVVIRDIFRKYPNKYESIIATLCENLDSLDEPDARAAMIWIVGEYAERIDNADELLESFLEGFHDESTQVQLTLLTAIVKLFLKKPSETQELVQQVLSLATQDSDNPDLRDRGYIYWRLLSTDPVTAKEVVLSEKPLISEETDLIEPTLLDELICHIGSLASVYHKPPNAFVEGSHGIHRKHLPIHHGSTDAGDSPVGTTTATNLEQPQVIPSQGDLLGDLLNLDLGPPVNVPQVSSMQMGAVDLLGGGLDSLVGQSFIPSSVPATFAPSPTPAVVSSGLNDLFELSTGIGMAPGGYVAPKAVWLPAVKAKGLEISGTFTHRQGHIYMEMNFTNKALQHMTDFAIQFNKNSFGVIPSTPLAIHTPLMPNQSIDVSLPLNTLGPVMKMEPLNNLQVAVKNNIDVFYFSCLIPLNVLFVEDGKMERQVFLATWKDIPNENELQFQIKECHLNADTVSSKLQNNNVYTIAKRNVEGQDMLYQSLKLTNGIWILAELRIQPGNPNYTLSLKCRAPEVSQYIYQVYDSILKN
ATP-binding cassette sub-family B member 6 (Homo sapiens), sequence (Q9NP58 whole entry, looked up): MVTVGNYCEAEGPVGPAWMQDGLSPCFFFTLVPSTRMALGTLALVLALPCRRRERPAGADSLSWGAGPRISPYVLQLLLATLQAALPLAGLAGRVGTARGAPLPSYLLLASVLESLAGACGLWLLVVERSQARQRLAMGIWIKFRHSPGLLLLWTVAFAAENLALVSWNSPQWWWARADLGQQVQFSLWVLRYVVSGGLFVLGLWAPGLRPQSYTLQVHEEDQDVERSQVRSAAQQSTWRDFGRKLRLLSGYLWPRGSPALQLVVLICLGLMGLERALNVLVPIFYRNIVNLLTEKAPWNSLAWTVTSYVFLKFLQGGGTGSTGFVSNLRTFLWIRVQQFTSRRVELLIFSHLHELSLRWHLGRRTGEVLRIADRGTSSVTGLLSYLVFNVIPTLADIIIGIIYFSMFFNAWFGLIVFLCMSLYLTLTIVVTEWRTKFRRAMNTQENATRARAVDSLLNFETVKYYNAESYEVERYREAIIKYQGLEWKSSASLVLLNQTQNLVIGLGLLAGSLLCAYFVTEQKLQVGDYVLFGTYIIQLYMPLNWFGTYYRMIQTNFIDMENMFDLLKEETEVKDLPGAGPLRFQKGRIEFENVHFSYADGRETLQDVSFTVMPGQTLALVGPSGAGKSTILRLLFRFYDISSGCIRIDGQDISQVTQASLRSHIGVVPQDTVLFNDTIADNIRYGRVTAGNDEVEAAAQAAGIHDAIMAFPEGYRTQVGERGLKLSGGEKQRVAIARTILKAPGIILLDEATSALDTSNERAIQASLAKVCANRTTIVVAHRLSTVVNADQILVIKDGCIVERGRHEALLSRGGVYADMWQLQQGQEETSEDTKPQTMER
Beta-adrenergic receptor kinase 1 (Homo sapiens), sequence (P25098 whole entry, looked up): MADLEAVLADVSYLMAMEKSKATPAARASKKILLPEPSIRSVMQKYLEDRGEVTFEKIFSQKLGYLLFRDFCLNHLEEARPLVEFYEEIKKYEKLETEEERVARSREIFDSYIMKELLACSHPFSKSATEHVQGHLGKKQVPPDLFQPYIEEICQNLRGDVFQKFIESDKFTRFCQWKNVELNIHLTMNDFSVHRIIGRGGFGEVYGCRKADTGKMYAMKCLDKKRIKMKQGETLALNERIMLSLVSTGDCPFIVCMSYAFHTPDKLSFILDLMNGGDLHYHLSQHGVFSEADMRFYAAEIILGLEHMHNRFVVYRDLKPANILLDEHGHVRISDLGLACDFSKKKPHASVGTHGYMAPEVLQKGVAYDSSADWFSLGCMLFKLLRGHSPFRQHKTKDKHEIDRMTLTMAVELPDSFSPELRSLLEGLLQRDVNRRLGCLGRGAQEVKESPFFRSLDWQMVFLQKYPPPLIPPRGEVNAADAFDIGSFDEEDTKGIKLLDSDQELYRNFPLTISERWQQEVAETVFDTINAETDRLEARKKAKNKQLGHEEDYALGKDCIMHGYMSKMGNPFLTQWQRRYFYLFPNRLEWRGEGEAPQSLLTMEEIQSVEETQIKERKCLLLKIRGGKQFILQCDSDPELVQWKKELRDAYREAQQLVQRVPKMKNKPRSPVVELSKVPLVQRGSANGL

COc1cc2c(cc1OC)C(c1cc(OC)c(OC)c(OC)c1)NCC2 (stereo not given)
inactive: percent of DMSO control GFP [1] 101% | GFP response vs DMSO [2] 103% | percent response of DMSO control [3] 108% | GFP response vs DMSO [4] 90.3% | GFP response, % of DMSO [5] 102% | vesicle binding response [6] 148% | inhibition [7] -0.24% | superoxide response (% of plate) [8] 102% | aptamer binding inhibition [9] 2% | inhibition [10] -5.98% | response [11] -3.82% | binding (% of control) [12] 96% | efflux inhibition (fraction of control) [13] -0.01 | inhibition [14] 7% | differentiation response [15] -14.7%
59.3%: double positive events [6]

COc1ccc(CNC(=O)C2CCN(C(=O)[C@@H](CC(C)C)NC(=O)OC(C)(C)C)CC2)cc1
63.6%: double positive events [6]
inactive: percent of DMSO control GFP [1] 98.3% | GFP response vs DMSO [2] 90.8% | percent response of DMSO control [3] 98.8% | GFP response vs DMSO [4] 92.3% | GFP response, % of DMSO [5] 92.7% | vesicle binding response [6] 326% | inhibition [7] 14.7% | superoxide response (% of plate) [8] 98.6% | aptamer binding inhibition [9] 1% | inhibition [10] -7.96% | response [11] -2.19% | binding (% of control) [12] 98.7% | efflux inhibition (fraction of control) [13] -0.09 | inhibition [14] 8% | differentiation response [15] 3.03%

COc1ccc(CC(=O)c2c(O)cc(O)cc2O)cc1OC
inactive: percent of DMSO control GFP [1] 103% | GFP response vs DMSO [2] 110% | percent response of DMSO control [3] 98.8% | GFP response vs DMSO [4] 101% | GFP response, % of DMSO [5] 97.5% | vesicle binding response [6] 171% | inhibition [7] 1.62% | superoxide response (% of plate) [8] 102% | aptamer binding inhibition [9] 1% | inhibition [10] 49.5% | response [11] -6.13% | binding (% of control) [12] 100% | efflux inhibition (fraction of control) [13] 0.18 | inhibition [14] 3% | differentiation response [15] 27.2%
58.4%: double positive events [6]

CC1=CC2(O)OCCN(CCO)C2=CC1=O (stereo not given)
56.9%: double positive events [6]
inactive: percent of DMSO control GFP [1] 103% | GFP response vs DMSO [2] 102% | percent response of DMSO control [3] 101% | GFP response vs DMSO [4] 93.3% | GFP response, % of DMSO [5] 97.9% | vesicle binding response [6] 162% | inhibition [7] -12.4% | superoxide response (% of plate) [8] 103% | aptamer binding inhibition [9] 2% | inhibition [10] -3.8% | response [11] -1.28% | binding (% of control) [12] 102% | efflux inhibition (fraction of control) [13] 0.29 | inhibition [14] 7% | differentiation response [15] 3.03%

COC(=O)c1cc(=O)c2ccc(OC)cc2o1
52.9%: double positive events [6]
inactive: percent of DMSO control GFP [1] 99.1% | GFP response vs DMSO [2] 97.9% | percent response of DMSO control [3] 111% | GFP response vs DMSO [4] 100% | GFP response, % of DMSO [5] 90.9% | vesicle binding response [6] 152% | inhibition [7] 17.5% | superoxide response (% of plate) [8] 94.7% | aptamer binding inhibition [9] 1% | inhibition [10] -3.93% | binding (% of control) [12] 101% | efflux inhibition (fraction of control) [13] 0.03 | inhibition [14] 6% | differentiation response [15] -11.5%
active: response [11] 37.7%

NCCOc1ccccc1OCCN
inactive: percent of DMSO control GFP [1] 102% | GFP response vs DMSO [2] 93.8% | percent response of DMSO control [3] 102% | GFP response vs DMSO [4] 90.3% | GFP response, % of DMSO [5] 99.9% | vesicle binding response [6] 208% | inhibition [7] -6.77% | superoxide response (% of plate) [8] 91.8% | aptamer binding inhibition [9] -6% | inhibition [10] -11.9% | response [11] -1.26% | binding (% of control) [12] 109% | efflux inhibition (fraction of control) [13] -0.2 | inhibition [14] 11% | differentiation response [15] -26%
59.5%: double positive events [6]

CCc1c(C)c2ccc(OCC(=O)OC(C)C)c(C)c2oc1=O
57.1%: double positive events [6]
inactive: percent of DMSO control GFP [1] 98.1% | GFP response vs DMSO [2] 96.9% | percent response of DMSO control [3] 93% | GFP response vs DMSO [4] 89.3% | GFP response, % of DMSO [5] 88.5% | vesicle binding response [6] 142% | inhibition [7] 7.22% | superoxide response (% of plate) [8] 101% | aptamer binding inhibition [9] -3% | inhibition [10] 19.5% | response [11] 3.44% | binding (% of control) [12] 101% | efflux inhibition (fraction of control) [13] 0.29 | inhibition [14] 8% | differentiation response [15] -18%

CC(C)Cc1cc(C(=O)N2CCC(N3CCC(C(=O)N4CCCC4)CC3)CC2)n[nH]1
47.5%: double positive events [6]
inactive: percent of DMSO control GFP [1] 100% | GFP response vs DMSO [2] 89.7% | percent response of DMSO control [3] 109% | GFP response vs DMSO [4] 96.4% | GFP response, % of DMSO [5] 102% | vesicle binding response [6] 191% | inhibition [7] -2.11% | superoxide response (% of plate) [8] 102% | aptamer binding inhibition [9] -3% | inhibition [10] 3.03% | response [11] 1.07% | binding (% of control) [12] 107% | efflux inhibition (fraction of control) [13] -0.16 | inhibition [14] 3% | differentiation response [15] -27.6%

O=C(O)CC(O)C(=O)O (stereo not given)
62.1%: double positive events [6]
inactive: percent of DMSO control GFP [1] 101% | GFP response vs DMSO [2] 106% | percent response of DMSO control [3] 103% | GFP response vs DMSO [4] 104% | GFP response, % of DMSO [5] 99.6% | vesicle binding response [6] 146% | inhibition [7] 10.9% | superoxide response (% of plate) [8] 95.8% | aptamer binding inhibition [9] 3% | inhibition [10] 1.04% | response [11] -1.46% | binding (% of control) [12] 99.3% | efflux inhibition (fraction of control) [13] 0.1 | inhibition [14] 14% | differentiation response [15] 1.41%

Cc1ncc([N+](=O)[O-])n1CCO
59.8%: double positive events [6]
inactive: percent of DMSO control GFP [1] 99.6% | GFP response vs DMSO [2] 93.8% | percent response of DMSO control [3] 105% | GFP response vs DMSO [4] 97.4% | GFP response, % of DMSO [5] 94.6% | vesicle binding response [6] 172% | inhibition [7] 10% | superoxide response (% of plate) [8] 98.8% | aptamer binding inhibition [9] 1% | inhibition [10] -1.26% | response [11] 3.07% | binding (% of control) [12] 93.1% | efflux inhibition (fraction of control) [13] 0.18 | inhibition [14] 5% | differentiation response [15] -9.89%
